From PubChem BioAssay AID1159580 (chemical genetic matrix, 2015)
Among all 5,500 compounds or so, about 2,000 (36%) were called active. Another 18% or so got no clear call; they are omitted. Rule as the data show it: active = normalized growth mostly below about 0.91 (no sharp cut-off); inconclusive = no clear call, values can overlap the other calls; inactive = mostly above about 0.92. The list shows a part of the results.

Assay: chemical genetic growth profiling, strain panel (AID 1159580);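 also: tested at 20 µM; growth read once vehicle control cultures reached saturation at 30 °C; 1 = growth at the plate median or of vehicle wells; lower values mean less growth of the strain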
Conditions: S. cerevisiae deletion strains, growth OD

Measured: normalized growth

CCN1CN=C(SCc2ccc(Br)cc2)NC1
inactive: locus YAL013W, strain DEP1, active compounds read low 1.01 | locus YBR229C, strain ROT2, active compounds read low 1.01 | locus YCL061C, strain MRC1, active compounds read low 1.02 | locus YDL101C, strain DUN1, active compounds read low 0.998 | locus YDL134C, strain PPH21, active compounds read low 1.01 | locus YDR150W, strain NUM1, active compounds read low 0.995 | locus YEL061C, strain CIN8, active compounds read low 1.01 | locus YGR078C, strain PAC10, active compounds read low 0.998 | locus YHR030C, strain SLT2, active compounds read low 0.902 | locus YHR087W, strain rtc3, active compounds read low 0.999 | locus YJL187C, strain SWE1, active compounds read low 1.01 | locus YJR043C, strain POL32, active compounds read low 0.988 | locus YJR075W, strain HOC1, active compounds read low 0.98 | locus YKL190W, strain CNB1, active compounds read low 1.02 | locus YLR039C, strain RIC1, active compounds read low 0.982 | locus YLR058C, strain SHM2 (second series), active compounds read low 1.02 | locus YLR085C, strain ARP6, active compounds read low 1.02 | locus YLR262C, strain YPT6, active compounds read low 0.953 | locus YML094W, strain GIM5, active compounds read low 0.996 | locus YMR219W, strain ESC1, active compounds read low 0.999 | locus YMR263W, strain SAP30, active compounds read low 1.01 | locus YMR307W, strain GAS1, active compounds read low 1.17 | locus YNL153C, strain GIM3, active compounds read low 0.986 | locus YNL298W, strain CLA4 (second series), active compounds read low 0.984 | locus YNL322C, strain KRE1, active compounds read low 1.01 | locus YNR030W, strain Alg12, active compounds read low 0.999 | locus YPL055C, strain LGE1, active compounds read low 1.06 | locus YPL241C, strain CIN2, active compounds read low 0.995 | locus YPR135W, strain CTF4, active compounds read low 0.98
